Assay outcomes: PubChem BioAssay, National Center for Advancing Translational Sciences (NCATS)
Shown are actives, neighbours in structure and some others; about 12% of the full set was active somewhere.
AmpC no deterg: qHTS Inhibitors of AmpC Beta-Lactamase (assay without detergent). AmpC nitrocefin hydrolysis, absorbance 480 nm, 0.0001% Triton. P00811. Potency, µM (doses to about 57.1 µM), usual class: inhibitors. hit rate 0.52% among 330,000; note: nearly all actives have a fitted effect of over 20% in size
Target sequence (P00811 whole entry, looked up): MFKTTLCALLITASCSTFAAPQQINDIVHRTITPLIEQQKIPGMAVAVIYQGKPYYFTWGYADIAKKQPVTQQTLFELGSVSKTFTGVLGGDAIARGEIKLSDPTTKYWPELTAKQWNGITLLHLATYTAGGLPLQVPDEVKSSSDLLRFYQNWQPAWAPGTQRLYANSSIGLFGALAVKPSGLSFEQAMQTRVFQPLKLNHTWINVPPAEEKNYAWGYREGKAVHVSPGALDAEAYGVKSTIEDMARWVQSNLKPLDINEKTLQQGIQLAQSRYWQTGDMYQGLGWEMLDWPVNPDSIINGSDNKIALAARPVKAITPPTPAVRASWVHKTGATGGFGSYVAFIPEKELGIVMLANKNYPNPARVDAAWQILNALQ
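AmpC (5.3 nM in the dispensed reagent) in 20 mM phosphate pH 7.0 with 0.01% (detergent screen) or 0.0001% Triton X-100 was preincubated with compounds for 15 min at room temperature. Nitrocefin was then added from an 800 uM solution, and hydrolysis was followed at 480 nm.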
Pf growth 96h: Primary qHTS for delayed death inhibitors of the malarial parasite plastid, 96 hour incubation | Potency, µM (series often up to 28.7 µM), usual class: inhibitors | hit rate 6.9% among 320,000 | AID 504834, 2011 | P. falciparum luciferase reporter growth, 96 h
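Two-generation exposure (96 h) targets delayed-death phenotype. Reporter parasites carrying integrated firefly luciferase, in red cells at 2% hematocrit and 0.05% parasitemia final, kept at 37 C, 5% CO2; luminescence loss indicates inhibition.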
Sm TGR block: qHTS Assay for the Inhibitors of Schistosoma Mansoni Peroxiredoxins. Potency, µM (titrated, usually from 114 µM), hits mostly inhibitors. AID 485364, 2010. purified TGR, DTNB reduction, TNB absorbance 405 nm. hit rate 3% among 360,000; note: nearly all actives have a fitted effect of over 60% in size
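First, TGR (20 nM dispensed) and NADPH were mixed with compound. Second, a 15 min room-temperature incubation followed. Third, further NADPH and then DTNB were added to start the reaction. Finally, TNB absorbance was monitored kinetically.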
SARS PLP yeast: qHTS of Yeast-based Assay for SARS-CoV PLP | S. cerevisiae expressing SARS-CoV PLpro, growth rescue | Potency, µM (top dose mostly 32.9 µM), hits mostly activators | hit rate 0.19% among 330,000 | AID 485353, 2010; calls by dose curve; note: nearly all actives have a fitted effect of over 55% in size
Pf growth 48h: Primary qHTS for delayed death inhibitors of the malarial parasite plastid, 48 hour incubation | P. falciparum luciferase growth in erythrocytes, 48 h | Potency, µM (highest dose often 28.7 µM), hits mostly inhibitors | hit rate 5.9% among 310,000
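Growth was read as firefly luciferase luminescence after a 48 h, 37 C, 5% CO2 exposure of compounds to reporter-bearing P. falciparum cultures (0.1% parasitemia, 2% hematocrit final) in Albumax-supplemented RPMI 1640.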
AmpC detergent: qHTS Inhibitors of AmpC Beta-Lactamase (assay with detergent); hit rate 0.041% among 370,000; AmpC hydrolysis of nitrocefin, absorbance 480 nm, 0.01% Triton; AID 485294, 2010; Potency, µM (titrated, usually from 114 µM), most hits filed as inhibitors; P00811; note: nearly all actives have a fitted effect of over 25% in size
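AmpC (5.3 nM in the dispensed reagent) in 20 mM phosphate pH 7.0 with 0.01% (detergent screen) or 0.0001% Triton X-100 was preincubated with compounds for 15 min at room temperature. Nitrocefin was then added from an 800 uM solution, and hydrolysis was followed at 480 nm.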
Hits are given with their value; i = inactive; ? = inconclusive; nt = no result given; ! = not confirmed by another sample; [ ] = dose if it differs, or a comment. Unless noted, calls come from the whole dose curve; as a rule, active = well fitted curve in the direction sought with a large enough effect; inconclusive = small, poorly fitted or top-dose-only effect, or another doubt; inactive = no such curve, though single readings can be large; an effect the other way counts as inactive or inconclusive.

SMILES	AmpC no deterg	Pf growth 96h	Sm TGR block	SARS PLP yeast	Pf growth 48h	AmpC detergent
COc1ccc(C2CC(c3cccs3)=NN2C(=O)c2ccccc2)cc1OC (stereo not drawn)	i	0.41µM	i	i	nt	i
CCOC(=O)N1CCN(c2cc(=O)n(-c3ccc(Br)cc3)c(=O)[nH]2)CC1	0.56µM	i	i	i	i	?
CC1=NN(C(N)=S)C(=O)C1N=Nc1c(C)cc(C)cc1C (stereo not drawn)	i	4.1µM	i	i	nt	i
C=CCC1(CC=C)CCCN1C(=O)c1cc(COc2ccc(F)c(F)c2)on1	i	i	?	i	?	i
CC(=O)N1N=C(c2cccs2)CC1c1ccc(Br)cc1 (stereo not drawn)	i	i	i	i	i[0.00184 µM]	i
CC(C)(O)/C=C1/Oc2ccccc2C1N1CCCCC1 (stereo not drawn)	i	i	35µM	i	i	i
S=C(NCc1ccco1)N1CCN(Cc2ccc(Cl)cc2Cl)CC1	i	10µM	i	i	?	i
COC(=O)c1cc(C(=O)c2ccc(Cl)cc2)n2c(=O)/c(=C\N(C)C)sc12	i	i	i	i	i	i
CCn1cc(C(=O)O)c(=O)c2cc(F)c(N3CCN(C(=S)NC(=O)c4ccc(Br)cc4)CC3)cc21	i	i	i	i	?	i
COc1ccc(N=C2SCC(=O)N2Cc2ccccc2)cc1	i	9.3µM	i	i	i	?
COc1ccc(NC(=O)CN(C)C(=O)c2csc3c2CCCC3)cc1	i	i	i	i	i	i
CN1CCc2cccc3c2C1Cc1ccc(O)c(O)c1-3 (stereo not drawn)	i	10µM	nt	i	?	?
Cc1ccc(NC(=O)c2cc(-c3ccccc3O)n[nH]2)cc1Cl	i	?	i	i	?	i
CC1=NN(C(N)=S)C(=O)C1N=Nc1ccc(C)cc1C (stereo not drawn)	i	8.3µM	i	i	nt	i
O=C(C1CC1)N1CCc2cc(Br)cc(S(=O)(=O)NCCCN3CCCCC3)c21	i	i	i	nt	i	i
COCc1nnc(NS(=O)(=O)c2ccccc2)s1	?	1µM	i	i	i	i
C=CCN1CCc2cccc3c2[C@H]1Cc1ccc(O)c(O)c1-3	i	i	1.6µM	i	?	i
COc1ccc(CC(=O)Nc2ccc(-c3nc4ccccc4s3)c(C)c2)cc1OC	nt	nt	i	nt	nt	i
c1coc(CNc2c3c(nc4ncnn24)CCCC3)c1	i	i	i	i	i	i
Cc1ccc2nsnc2c1S(=O)(=O)Nc1ccccc1C(=O)O	i	i	i	i	i	i
COc1ccc(C2CC(c3cccs3)=NN2C(=O)CCC(=O)O)cc1 (stereo not drawn)	i	?	i	i	i	?
O=c1c2oc3ccccc3c2n(Cc2ccc(Cl)cc2)c(=O)n1Cc1ccccc1	nt	nt	i	nt	nt	i
Cc1cc(NC(=O)CCCS(=O)(=O)c2nc(-c3cccs3)cc(C(F)(F)F)n2)no1	i	i	13µM	i	?	i
CCOc1cc(Cn2c(-c3ccc(O)c(OCC)c3)nc3ccccc32)ccc1O	nt	nt	i	nt	nt	i
O=C(C1CC1)N1CCc2cc(Br)cc(S(=O)(=O)NC3CCCCC3)c21	i	?	i	i	4.7µM	i
SMILES	AmpC no deterg	Pf growth 96h	Sm TGR block	SARS PLP yeast	Pf growth 48h	AmpC detergent
CCN(CC)S(=O)(=O)c1ccc(OC)c(NS(=O)(=O)Cc2ccccc2)c1	i	12µM	i	i	i	?
CCCN(CCC)S(=O)(=O)c1cc(Br)cc2c1N(C(=O)CC)CC2	i	?	i	nt	1µM	i
CCOc1ccc(CC(=O)Nc2sc(Cc3ccccc3)cc2C(N)=O)cc1OCC	i	12µM	i	i	nt	i
CC(C)(C)S(=O)(=O)c1ccc(S(=O)(=O)C(C)(C)C)s1	i	i	i	i	i	i
O=C(C1=C[C@@H](C2CCCCC2)C[C@@H](OCCCCO)O1)N1CCN(Cc2ccc3c(c2)OCO3)CC1	i	6.6µM	i	i	?	i
CCc1noc(C)c1C(=O)Nc1nnc(C2CCCCC2)s1	i	i	i	i	i	i
c1ccc(-c2nc(N3CCCCCC3)nc(-n3ccnc3)n2)cc1	i	i	i	i	?	?
Cc1cccc(NC(=O)c2cc(-c3cc(Cl)ccc3O)n[nH]2)c1	i	2.3µM	i	i	2.6µM	i
c1ccc(-c2nc(N3CCN(c4ccccc4)CC3)nc(-n3ccnc3)n2)cc1	i	?	i	i	4.1µM	i
Cc1cc(C)c(O)c(-c2cc(C(=O)NCc3ccccc3)[nH]n2)c1	i	?	i	i	nt	?
CCC(C)c1ccc(NC(=S)NCCn2cc(Br)cn2)cc1 (stereo not drawn)	i	?	i	i	?	?
CCOC(=O)c1cn(CC)c2cc(N3CCN(C)CC3)c(F)cc2c1=O	i	?	i	i	12µM	i
COc1ccc(NC(=O)c2cc3c(s2)-c2c(C)cccc2OC3)c(OC)c1	nt	nt	i	nt	nt	i
O=c1c(C(c2ccccc2)c2c(O)nc3n(c2=O)CCCS3)c(O)nc2n1CCCS2	i	i	4.5µM	i	i	i
Cc1ccc(C(=O)NCCOC23CC4CC(CC(C4)C2)C3)cc1	i	2.1µM	i	i	2.9µM	i
Oc1c(C=NCc2ccc(F)cc2)[nH]c2ccc(Br)c(Cl)c12	i	nt	32µM	?	2.6µM	i
CCCN=C1CC(C)(C)CC(=O)/C1=C(/O)CCC	i	i	i	i	i	i
COc1ccc(C2CC(c3ccc(OC)cc3O)=NN2C(=O)c2ccccc2)cc1 (stereo not drawn)	i	?	i	i	i[0.00184 µM]	i
CCc1n[nH]c(=O)n1Cn1c(CC)n[nH]c1=O	i	10µM	i	i	nt	i
COC(=O)c1cn(Cc2cc(OC)ccc2OC)cc(F)c1=O	i	i	i	i	i	i
NC(=O)c1cc(Cc2ccccc2)sc1NC(=O)c1ccco1	i	nt	i	i	i	?
Cc1ccc(C)c(NC(=O)c2cc(-c3cc(C)ccc3O)n[nH]2)c1	i	?	i	i	i	i
Cc1ccc(CN=Cc2[nH]c3ccc(Br)c(Cl)c3c2O)cc1	i	nt	45µM	i	3.3µM	i
Cc1c(C(=O)N(Cc2ccc(Cl)cc2)C2CCS(=O)(=O)C2)oc2ccccc12 (stereo not drawn)	i	i	i	i	13µM	i
Cc1cc(C)n(C(C)CNS(=O)(=O)c2ccccc2)n1 (stereo not drawn)	i	i	i	i	i	i
Clc1ccc(-n2nnnc2-c2cnc(-c3ccncc3)nc2-c2cccs2)cc1	i	?	i	i	4.7µM	i
